Source: PubChem BioAssay (Buhrlage Lab, Dana-Farber Cancer Institute and Novartis Institutes for BioMedical Research (Cambridge, Mass))
USP17 inh: human USP17-like deubiquitinase inhibition. A8MUK1. purified USP17, Ub-rhodamine cleavage fluorescence, 3 h. inhibition, % at 50 µM. actives 6.5% (n = 47,000). AID 1645855
USP8 inh: human USP8 deubiquitinase inhibition | purified USP8, Ub-rhodamine cleavage fluorescence, 30 min | inhibition, % at 20 µM | P40818 | actives 4.2% (n = 47,000)
USP10 inh: blocks human USP10 ubiquitin-rhodamine cleavage. Q14694. purified USP10, Ub-rhodamine fluorescence, 60 min. inhibition, % at 20 µM. actives 1.1% (n = 47,000)
USP28 inh: blocks human USP28 ubiquitin-rhodamine cleavage. AID 1645857. purified USP28, Ub-rhodamine cleavage fluorescence, 30 min. Q96RU2. actives 3% (n = 47,000). inhibition, % at 25 µM
USP30 inh: blocks human USP30 ubiquitin-rhodamine cleavage. Q70CQ3. purified USP30, Ub-rhodamine cleavage fluorescence. inhibition, % at 25 µM. actives 5.3% (n = 47,000)
Target sequence (Q70CQ3 whole entry, looked up): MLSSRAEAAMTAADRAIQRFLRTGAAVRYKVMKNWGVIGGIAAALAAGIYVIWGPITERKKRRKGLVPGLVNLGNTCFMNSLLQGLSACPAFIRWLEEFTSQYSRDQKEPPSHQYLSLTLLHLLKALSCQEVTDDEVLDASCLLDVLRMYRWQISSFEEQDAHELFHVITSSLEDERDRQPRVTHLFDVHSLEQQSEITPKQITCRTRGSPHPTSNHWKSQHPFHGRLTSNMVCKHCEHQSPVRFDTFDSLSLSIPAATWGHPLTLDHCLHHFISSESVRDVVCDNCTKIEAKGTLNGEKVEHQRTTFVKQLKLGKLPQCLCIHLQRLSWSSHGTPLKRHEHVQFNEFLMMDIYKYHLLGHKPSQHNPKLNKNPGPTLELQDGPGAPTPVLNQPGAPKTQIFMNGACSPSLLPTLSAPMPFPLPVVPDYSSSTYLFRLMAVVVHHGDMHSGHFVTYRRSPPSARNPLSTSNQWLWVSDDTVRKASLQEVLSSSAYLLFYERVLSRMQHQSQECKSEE
Starred values were filed as active, the others as inactive. Only some compounds are listed: those with a hit (about 14% of all), similar ones and a draw of the others. No stated cut-off is given here; in the data, active means inhibition above about 30%; inactive means the rest.

For Cc1ccc(-c2ncc(NC(=O)COc3cccc(C)c3)cn2)cc1 the results were USP17 inh -12, USP8 inh 30*, USP10 inh -5, USP28 inh -30 and USP30 inh -69.
Fc1ccc(-c2cnc([C@@H]3COCCN3C3CCOCC3)[nH]2)c(F)c1 was read as USP17 inh -55, USP8 inh 26, USP10 inh -2, USP28 inh 16 and USP30 inh -14.
Screening Cc1cc(-c2cccc(C(=O)O)c2)nc(C2CCCN(C(=O)C(C)(C)C)C2)n1 (configuration not stated) returned USP17 inh 0, USP8 inh -2, USP10 inh 1, USP28 inh 3 and USP30 inh 9.
`O=C(NCc1cccc(Cl)c1)c1ccc(-c2nnc(-c3ccccc3)o2)cc1` gave USP17 inh 50*, USP8 inh 93*, USP10 inh 26, USP28 inh 3 and USP30 inh 22.
COc1ccc(-c2cc(C(=O)N3CCN(c4ccccn4)CC3)[nH]n2)cc1 was read as USP17 inh 46*, USP8 inh 14, USP10 inh 4, USP28 inh 21 and USP30 inh 11.
For CC(C)Cc1ccc(-c2cc(C(=O)NC3CCCc4ccccc43)c3ccccc3n2)cc1 (configuration not stated) the results were USP17 inh -9, USP8 inh -23, USP10 inh 0, USP28 inh -12 and USP30 inh -30.
Screening COc1ccc(C2CC(=O)Nc3ccc4ccccc4c32)cc1OC (configuration not stated) returned USP17 inh 1, USP8 inh -4, USP10 inh 4, USP28 inh 3 and USP30 inh 7.
For Cc1ccc(NC(=O)Cn2c(Nc3cccc(C)c3)nc(C)cc2=O)cc1 the results were USP17 inh 36*, USP8 inh 3, USP10 inh 1, USP28 inh 16 and USP30 inh 58*.
Cc1ccc2[nH]c(=O)c(-c3nc4ccccn4c3NCc3ccccc3)cc2c1 was read as USP17 inh 17, USP8 inh 1, USP10 inh 24, USP28 inh -3 and USP30 inh -11.
`CN1C(=O)c2cc(NC(=O)c3ccccc3Cl)ccc2Oc2ccccc21` gave USP17 inh 2, USP8 inh 0, USP10 inh 9, USP28 inh 80* and USP30 inh 9.
O=C(NCc1ccccc1)C(c1ccc(F)cc1)N(C(=O)CCN1CCc2ccccc21)c1ccc2c(c1)OCO2 (configuration not stated) was read as USP17 inh -42, USP8 inh 40*, USP10 inh -3, USP28 inh -60 and USP30 inh -301.
N#Cc1ccc(Sc2ccccc2)c(NC(=O)c2ccc(F)cc2)c1 was read as USP17 inh 18, USP8 inh 24, USP10 inh 1, USP28 inh 20 and USP30 inh 31*.
`CCc1nnc(-c2cc(S(=O)(=O)N3CCC(C)CC3)c[nH]2)o1` gave USP17 inh 24, USP8 inh 3, USP10 inh 4, USP28 inh -9 and USP30 inh -1.
O=C(NCCc1nc2ccccc2[nH]1)c1cc2ccccc2o1 was read as USP17 inh -2, USP8 inh 1, USP10 inh 0, USP28 inh 4 and USP30 inh -3.
COc1cccc(C(=O)Nc2cccc3cnccc23)c1 was read as USP17 inh 16, USP8 inh 24, USP10 inh -5, USP28 inh -4 and USP30 inh -15.
`CC(C)(C)c1cc(C[C@@H]2C[C@H](NC(=O)N3CCOCC3)C2(C)C)no1` gave USP17 inh 39*, USP8 inh 23, USP10 inh 1, USP28 inh 16 and USP30 inh 69*.
Screening O=C(C1CCC1)N1CCN(c2ncccc2C(F)(F)F)CC1 returned USP17 inh -1, USP8 inh 8, USP10 inh 0, USP28 inh -4 and USP30 inh 6.
Cn1cccc1-c1cc2n(n1)CCCN2C(=O)CCC(=O)NC1CC1 was read as USP17 inh -39, USP8 inh -55, USP10 inh -6, USP28 inh -39 and USP30 inh -129.
Screening O=S(=O)(Nc1ccc2oc(-c3ccncc3)nc2c1)c1ccccc1 returned USP17 inh 55*, USP8 inh 2, USP10 inh 5, USP28 inh 32* and USP30 inh 30*.
`Cc1c(C)n(-c2ccc(Br)cn2)c2ncnc(NCCCO)c12` gave USP17 inh 4, USP8 inh -11, USP10 inh -2, USP28 inh 4 and USP30 inh 60*.
`COc1cc2c(cc1OC)-c1cc(NC(C)c3ccccc3)nc(=O)n1CC2` (configuration not stated) gave USP17 inh -1, USP8 inh 9, USP10 inh -6, USP28 inh -9 and USP30 inh -34.
`COc1ccc2c(c1)CCc1c-2n[nH]c1C(=O)N1CCN(C)CC1` gave USP17 inh 3, USP8 inh -2, USP10 inh 0, USP28 inh -6 and USP30 inh -6.
`Cc1nc2nc(C(c3ccccc3)c3ccccc3)[nH]n2c(=O)c1Cc1ccccc1` gave USP17 inh 45*, USP8 inh 27, USP10 inh 34*, USP28 inh 21 and USP30 inh 20.
For COc1ccc(OC)c(NC(=O)c2cc(Cl)ccc2OC)c1 the results were USP17 inh 62*, USP8 inh 5, USP10 inh 6, USP28 inh 14 and USP30 inh 16.
`O=C(CCn1c(=O)c2ccccc2n(Cc2cc(=O)n3ccccc3n2)c1=O)NCCc1ccc(Cl)cc1` gave USP17 inh 48*, USP8 inh 12, USP10 inh 10, USP28 inh 16 and USP30 inh 61*.
Screening O=C(Oc1ccc(-c2csnn2)cc1)C1CC1 returned USP8 inh 4, USP10 inh 1, USP28 inh 0 and USP30 inh 0.
Screening O=C(CN1CCOCC1)Nc1nc(-c2ccc3c(c2)CCN3C(=O)c2ccccc2F)cs1 returned USP17 inh 30*, USP8 inh 15, USP10 inh -2, USP28 inh 8 and USP30 inh 11.
COc1cc(-c2cc(C(=O)Nc3cc(C)[nH]n3)c3ccccc3n2)cc(OC)c1OC was read as USP17 inh 39*, USP8 inh -132, USP10 inh -1, USP28 inh 2 and USP30 inh 51*.
For Cc1sc2ncnc(SCC(=O)c3cc(C)n(Cc4ccco4)c3C)c2c1C the results were USP17 inh 39*, USP8 inh 63*, USP10 inh 2, USP28 inh 19 and USP30 inh -142.
`CC1(C)Oc2ccccc2[C@H]2OCC3(CCN(C(=O)c4ccc(-n5cccn5)nc4)CC3)C[C@@H]21` gave USP17 inh 5, USP8 inh 1, USP10 inh 1, USP28 inh 14 and USP30 inh 28.
